# Screening data (PubChem BioAssay)
# IL-1B inflam inh = inflammasome signaling inhibition, IL-1 beta readout | activity change, % at 57.5 µM | 4.7% of 360,000 active | THP-1 LPS/ATP IL-1B secretion, AlphaLISA, 16 h; active compounds read low; in the data active means activity change below about -50%; inconclusive means mostly about -30% to -49%
#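 Secreted IL-1B measured by AlphaLISA bead assay after 16 h compound exposure of THP-1 cells; compounds (final up to 57.5 uM) added 1 h before LPS (250 ng/mL) and ATP (1.25 mM) stimulation; lower signal means less secretion.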
# DT40 TDP1 CPT = DT40-hTDP1 cell growth loss with CPT | chicken DT40 Tdp1-/-;hTDP1 cells + 20 nM CPT, ATP luminescence, 48 h | Potency, µM (titrated, usually from 46.2 µM), most hits filed as inhibitors | 12% of 420,000 active; further: nearly all actives have a fitted effect of over 55% in size
#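 Chicken DT40 Tdp1-/- cells complemented with human TDP1, 400 cells/well, exposed to compounds plus 20 nM camptothecin for at least 48 h at 37 C; viability read as ATP content by CellTiter-Glo luminescence.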
# CtBP-E1A blk = inhibitors of CtBP/E1A interaction; AlphaScreen GST-E1A/His-CtBP binding, 1536-well; active compounds read low; activity change, % (no concentration beside the values); 0.49% of 340,000 active; in the data active means activity change below about -65%; inconclusive means mostly about -30% to -63%
#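 In 5 uL wells, 23 nL compound meets equimolar GST-E1A and His-CtBP (5X stock 125 nM each) for 2 h, 37 °C. Beads (5X, 50 ug/mL) then 1 h, 37 °C, dark.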
# TDP1 block = inhibitors of human tyrosyl-DNA phosphodiesterase TDP1. Q9NUW8. Potency, µM (highest dose often 130 µM), hits mostly inhibitors. 0.28% of 350,000 active. recombinant TDP1, AlphaScreen DNA substrate cleavage. AID 485290; further: nearly all actives have a fitted effect of over 40% in size
# Target sequence (Q9NUW8 whole entry, looked up): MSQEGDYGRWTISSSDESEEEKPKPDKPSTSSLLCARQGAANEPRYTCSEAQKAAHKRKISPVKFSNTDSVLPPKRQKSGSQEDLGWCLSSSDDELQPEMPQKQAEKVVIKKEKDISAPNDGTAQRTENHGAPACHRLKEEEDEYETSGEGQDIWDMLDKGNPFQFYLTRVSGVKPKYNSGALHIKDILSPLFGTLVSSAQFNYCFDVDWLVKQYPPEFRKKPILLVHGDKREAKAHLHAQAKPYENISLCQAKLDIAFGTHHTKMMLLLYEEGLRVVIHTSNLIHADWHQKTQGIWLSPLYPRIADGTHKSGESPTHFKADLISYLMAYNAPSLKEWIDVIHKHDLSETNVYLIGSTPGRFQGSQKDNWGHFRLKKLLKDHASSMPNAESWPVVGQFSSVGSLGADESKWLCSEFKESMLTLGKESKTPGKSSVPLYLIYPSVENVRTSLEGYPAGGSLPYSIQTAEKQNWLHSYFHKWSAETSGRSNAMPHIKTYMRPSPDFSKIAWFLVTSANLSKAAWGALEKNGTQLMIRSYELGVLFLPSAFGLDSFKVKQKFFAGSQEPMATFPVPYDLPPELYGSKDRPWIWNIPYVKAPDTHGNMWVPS
#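 Compounds were preincubated with Tdp1 (1 nM final) for 15 min at room temperature before substrate (15 nM final) started a 5 min reaction; beads (10 ug/ml final) were then added for 10 min before AlphaScreen detection.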
# Six1-Eya2 inh = blocks human Six1 binding to Eya2 | Q15475+O00167 | AlphaScreen GST-Six1/His-Eya2 binding, biochemical; active compounds read low | activity change, % (test concentration not listed) | 0.56% of 360,000 active; in the data active means activity change below about -65%; inconclusive means mostly about -30% to -63%
#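 GST-Six1 + His-Eya2 (5X stock: 250/500 nM); Tris pH 8.0, 300 mM NaCl, 0.05% BSA, 0.02% Tween 20; GSH donor/Ni acceptor beads; 1 h 37 °C dark; AlphaScreen readout.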
# TDP1 cell noCPT = qHTS for Inhibitors of human tyrosyl-DNA phosphodiesterase 1 (TDP1): qHTS in cells in absence of CPT; DT40 Tdp1-/- hTDP1 cells, no CPT, ATP luminescence, 48 h; Potency, µM (titrated, usually from 46.2 µM), actives largely listed as inhibitors; 15% of 420,000 active; further: nearly all actives have a fitted effect of over 55% in size
#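 Luminescent ATP content (CellTiter-Glo) served as the growth readout. Knockout chicken DT40 cells expressing human TDP1 were exposed to compounds without camptothecin for a minimum 48 hr at 37 °C.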
# A number is an active result; – = inactive; ? = inconclusive; · = no result given; [ ] = dose if it differs, or a comment. An excerpt weighted towards active compounds, which were near 18% of everything screened. Unless noted, the call rests on the fitted dose curve; in most records, active means well fitted curve in the direction sought with a large enough effect; inconclusive means small, poorly fitted or top-dose-only effect, or another doubt; inactive means no such curve, though single readings can be large; an effect the other way counts as inactive or inconclusive.
SMILES,IL-1B inflam inh,DT40 TDP1 CPT,CtBP-E1A blk,TDP1 block,Six1-Eya2 inh,TDP1 cell noCPT
Cc1c2cnn(CC(=O)NCc3ccc(F)cc3)c(=O)c2c(C)n1Cc1cccc(Cl)c1,·,4.1µM,·,–,·,4.1µM
CC1=C(C(N)=O)C(c2ccccc2)n2nc(-c3ccncc3)nc2N1 (stereo unspecified),–,–,–,–,–,–
CCOC(=O)c1ccccc1NC(=O)c1n[nH]c(=O)c2ccccc12,–,–,–,–,–,–
Cc1ccc(N(CC(=O)NC(C)C)C(=O)CCC(=O)Nc2ccccn2)c(C)c1,?,–,–,·,–,–
CCc1c(-c2ccc(OC)cc2)ncn1Cc1cccc(-c2ccccc2)c1,–,7.3µM,–,·,–,4.6µM
CC1(C(=O)Nc2ccc3c(c2)OCO3)CCN1Cc1cccc2c1OCO2 (stereo unspecified),–,?,–,·,–,?
COc1ccc(-c2cc(C3CCN(c4cc(Cl)nc(N)n4)CC3)[nH]n2)cc1,?,23µM,–,–,–,23µM
COc1ccc(OC)c(C=NN=Cc2cc(OC)ccc2OC)c1,–,–,–,·,–,?
CCCCN1CC(=O)N2[C@H]3c4ccc(OC)cc4OC[C@@H]3[C@H](c3ccccc3)[C@]2(C)C1=O,–,?,–,–,–,23.1µM
Cc1ccc(-n2nnnc2SC(C)C(=O)Nc2ccc(Cl)cn2)cc1 (stereo unspecified),-57,?,–,–,–,?
CCc1nnc(NC(=O)CN2CC(C)OC(C)C2)s1 (stereo unspecified),–,–,·,·,–,–
Cc1cccc(NC(=O)CSc2nc3ccccc3nc2N2CCCCC2)c1,–,29.1µM,–,·,–,?
CCCCCCCCOC(=O)c1c(CSC(=N)N)n(C)c2cc(Br)c(OC(C)=O)cc12,–,6.51µM,·,–,–,7.31µM
Fc1ccc(-c2nnc(-n3nnc4ccccc43)c3ccccc23)cc1,–,?,–,·,–,12µM
O=c1c2ccccc2nc(-c2ccco2)n1/N=C/c1ccccc1O,–,–,–,–,?,?
O=C(COc1ccc(Cl)cc1[N+](=O)[O-])N/N=C/c1cccs1,–,–,·,–,–,29µM
CCn1ccnc1CN(C)Cc1cn(-c2cccc(C)c2)nc1-c1cccc(F)c1,-62,16µM,–,–,?,?
CCOC(CNC(=O)CCc1c(C)nc2nc(C)nn2c1C)OCC,–,–,–,–,–,–
Cc1cccc(C(=O)OC2CCCN(C)C2)c1C (stereo unspecified),–,–,–,·,–,–
O=C(Nc1ccccn1)c1nc(-c2ccccc2)n(-c2ccccc2)n1,–,?,–,–,–,?
O=C(/C=C/c1ccc([N+](=O)[O-])cc1)/C=C/c1ccco1,·,·,·,–,·,·
CNC1C(O)C(O[C@H]2C(O)[C@@H](OC3OC(CN)=CCC3N)[C@H](N)C[C@@H]2N)OC[C@]1(C)O (stereo partly specified),·,–,·,–,·,–
O=S(=O)(c1ccccc1)n1cc(-c2cccc3nccn23)c2ccccc21,–,?,–,·,–,?
O=C(c1ccc(-c2ccccc2)c(F)c1)C1CCCN(C(=O)c2cncs2)C1 (stereo unspecified),?,?,–,–,–,13µM
CN1CCN(C2=Cc3ccccc3Sc3cc(F)c(Cl)cc32)CC1,-62.0,?,–,–,–,29.1µM
SMILES,IL-1B inflam inh,DT40 TDP1 CPT,CtBP-E1A blk,TDP1 block,Six1-Eya2 inh,TDP1 cell noCPT
CN(C(=S)NC(=O)Cc1ccccc1)c1ccccc1,-60,?,–,–,–,?
Fc1cccc(Cc2c(-c3ccccc3)nc3c(Cl)cc(C(F)(F)F)cn23)c1,–,?,–,·,–,?
CN(C)c1ccc(/C=N/NC(=O)c2ccc(-n3cnnn3)cc2)cc1,–,–,·,–,–,–
C[C@@H]1CCCCO[C@@H](CN(C)S(=O)(=O)c2cccs2)[C@@H](C)CN([C@H](C)CO)C(=O)c2cc(NS(=O)(=O)c3ccccc3)ccc2O1,?,16.4µM,?,·,–,8.2µM
Cc1cc(=O)oc2cc(NC(=O)C3CCCC3)ccc12,–,–,–,–,–,–
COc1ccc(/C=N/NC(=O)NC23CC4CC(CC(C4)C2)C3)c(OC)c1,-68.8,?,–,·,–,23.1µM
COc1ccc(-c2nn(-c3ccccc3)cc2/C=N/Nc2cccc(C(=O)O)c2)cc1,–,–,–,–,–,–
Cc1ccc(C(CC(=O)O)C2CCOC(C)(C)C2)cc1 (stereo unspecified),–,–,–,–,–,–
FC(F)(F)c1cnc(N2CCN(C(=S)NCc3ccccc3)CC2)c(Cl)c1,-93,?,–,–,–,21µM
COc1ccc(C(CNC(=O)C(=O)NC2CCCCC2)N2CCN(C)CC2)cc1 (stereo unspecified),–,–,–,·,–,–
COc1ccc(NC(=O)CN(C)C(=O)c2cn(-c3ccccc3)nc2-c2ccc(F)cc2)cc1,-53,?,–,–,–,?
COc1cc(NC(=O)CN2C(=O)NC(CC(C)C)C2=O)cc(OC)c1OC (stereo unspecified),–,–,–,–,–,–
COc1ccc(S(=O)(=O)Nc2ccc(S(=O)(=O)Nc3ccc(F)cc3)cc2)cc1C,–,–,–,–,–,?
COc1ccc(-n2ncc(C(C)NS(=O)(=O)c3cc(C)sc3C)c2C)cc1 (stereo unspecified),–,?,–,·,–,16.4µM
CCOc1ccccc1NC(=O)Cn1c(=O)c(OCC)nc2cnccc21,–,–,·,–,–,–
COc1ccc(Cc2nnc(SCC(=O)NC3CCCCC3)n2C)cc1,–,–,–,–,–,–
Cc1ccc(-c2csc(NC(=O)COc3ccc(N(C)S(=O)(=O)c4ccc(C)cc4)cc3)n2)cc1,–,15µM,–,–,–,18µM
CCOc1ccc(/C=N/Nc2cc(C)nc(N3CCOCC3)n2)cc1,–,?,–,–,–,?
Cc1cc(OCc2cc(C(=O)N(C)C(C)c3ccccn3)no2)cc(C)c1Cl (stereo unspecified),–,18µM,–,–,–,?
CCCCCCSc1cc(-c2nc3cc(C)ccn3c2NCCCC)ccc1OC,-87,13µM,–,–,–,16µM
O=C(Nc1ccccc1)Nc1ccc(F)c([N+](=O)[O-])c1,-90,16µM,–,–,–,16µM
O=C1CCC(C(=O)OCC(=O)C23CC4CC(CC(C4)C2)C3)N1 (stereo unspecified),–,–,–,–,–,–
